Screening results deposited in PubChem BioAssay by several laboratories.
CYP2C19 act = cytochrome P450 2C19 (human) activation | P33261 | recombinant CYP2C19, luciferin-H EGE luminescence; stronger effect = higher value; 0 = fully inhibited enzyme, 1 = untreated enzyme | activation factor at 5 µM | 96,000 tested, under 10 active | AID 1025;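 active = activation factor of at least 2 at 5 µM in the primary screen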;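 also: 0 = wells with 2.5 mM tranylcypromine and 1 = vehicle-only wells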
Target sequence (P33261 whole entry, looked up): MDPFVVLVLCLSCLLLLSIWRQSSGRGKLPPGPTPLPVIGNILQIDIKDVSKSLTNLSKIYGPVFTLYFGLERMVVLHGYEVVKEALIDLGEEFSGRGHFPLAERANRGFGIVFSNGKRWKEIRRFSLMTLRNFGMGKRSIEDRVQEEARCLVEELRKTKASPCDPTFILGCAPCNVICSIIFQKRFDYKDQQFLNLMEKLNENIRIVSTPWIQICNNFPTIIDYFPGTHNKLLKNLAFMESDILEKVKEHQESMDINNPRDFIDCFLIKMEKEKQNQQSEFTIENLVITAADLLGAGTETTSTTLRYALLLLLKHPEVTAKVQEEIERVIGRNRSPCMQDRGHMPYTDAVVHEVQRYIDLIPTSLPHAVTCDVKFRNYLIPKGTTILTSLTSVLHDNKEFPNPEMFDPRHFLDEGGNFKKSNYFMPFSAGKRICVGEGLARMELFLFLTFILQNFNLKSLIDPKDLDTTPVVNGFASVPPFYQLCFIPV
Cav32 inh = blocks human Cav3.2 T-type calcium channel. O95180. Cav3.2-expressing cells, Fluo-4 calcium fluorescence FDSS; stronger effect = lower value. AID 449739. B-score at 10 µM. 100,000 tested, 4% active;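 active = single-dose well whose peak fluorescence ratio is a statistical outlier from its plate by either plate-standardised score or position-corrected B-score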
CYP2C9 inh = blocks human cytochrome P450 2C9 | CYP2C9 Supersomes, luciferin-H conversion, luminescence | 96,000 tested, 20% active | P11712 | inhibition, % at 5 µM;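 active = blocking of liver enzyme CYP2C9 beyond about 50% at 5 µM, limit read from the data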
CYP2C19 inhib = human CYP2C19 inhibition. P33261. AID 778. 96,000 tested, 21% active. inhibition, % at 5 µM. CYP2C19 Supersomes, luciferin-H EGE luminescence, 30 min;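 active = CYP2C19 inhibition above a set limit at 5 µM in the primary screen, cut at about 50% in these data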;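 also: plate controls were negative control wells for no effect and 2.5 mM tranylcypromine positive control for full effect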
CYP2C9 activ = CYP2C9 (human) activation | P11712 | recombinant CYP2C9, luciferin-H conversion, luminescence; stronger effect = higher value; factor 1 = untreated enzyme, 0 = blocked | activation factor at 5 µM | 96,000 tested, 1.4% active;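 active = activation factor of 2 or more for CYP2C9 at a 5 µM dose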;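 also: 0 = sulfaphenazole-blocked wells and 1 = vehicle-only wells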
Numbers without * were called inactive; . = not tested or not shown. Hits are enriched below; roughly 27% of the tested compounds scored in any of these assays.

SMILES	CYP2C19 act	Cav32 inh	CYP2C9 inh	CYP2C19 inhib	CYP2C9 activ
COc1ccccc1N1CCN(C(=O)c2ccc(CS(=O)(=O)c3ccccc3OC)o2)CC1	0.7	2.4	79*	35	0.2
CCOC(=O)N1CCN(C(=O)C2c3cc(OC)c(OC)cc3C(=O)N3CCc4ccccc4C23)CC1 (stereo not given)	0.9	1.7	76*	6	0.2
CC(C)(C)c1ccc(S(=O)(=O)N2CC(=O)Nc3ccccc32)cc1	0.2	0.065	10	82*	0.9
O=c1c2ccccc2c(C=NCCc2ccccc2)c(O)n1Cc1ccccc1	0.5	-3.9*	77*	48	0.2
O=C(Nc1cc(Cl)ccc1Cl)c1ccc(OC(=O)c2ccco2)cc1	1.1	-0.21	-51	-8	1.5
C#Cc1ccc([C@H]2C=C(C(=O)N3CCOCC3)O[C@@H](OCC)[C@@H]2CCCO)cc1	.	1.4	.	.	.
CCOC(=O)c1sc(N(C)C)nc1-c1ccccc1	.	0.27	.	.	.
CN(C)c1cccc2c(S(=O)(=O)Nc3ccccn3)cccc12	0.1	-0.64	-13	92*	1.1
COc1ccccc1CNC(=O)CCS(=O)(=O)c1ccc2c(c1)CCCN2C(C)=O	1	0.3	-20	4	1.2
Cc1cc(NC(=O)COC(=O)C2CCN(S(=O)(=O)c3cccc(Cl)c3Cl)CC2)no1	0.9	-0.59	15	14	0.9
COc1ccccc1OCCCCOc1ccccc1F	0.7	-0.65	-24	35	1.2
O=c1oc2ccccc2c2c1ncn2CCN1CCOCC1	0.5	0.042	-14	50*	1.1
CC1CC1C(=O)OCC(=O)NC(=O)NCc1ccco1 (stereo not given)	0.9	0.72	5	14	0.9
COc1ccc(-c2nc3cc(NC(=O)Cc4ccc(OC)c(OC)c4)ccc3o2)cc1	0.4	-1.4	55*	57*	0.4
CC1CC(C)CN(C(=O)c2ccccc2Nc2ccc(SC(F)F)cc2)C1 (stereo not given)	0.2	-4.2*	76*	81*	0.2
Cc1ccc2cc(C(c3nnnn3C(C)(C)C)N3CCCCCC3)c(=O)[nH]c2c1 (stereo not given)	0.7	0.068	65*	32	0.3
CCOC(=O)N1CCC(NC(=O)c2cc3c(-c4ccc(Cl)cc4)nn(C)c3s2)CC1	.	0.41	.	.	.
COc1ccc2c(c1)-c1ccccc1S(=O)(=O)N2C(C)=O	0.9	1.1	14	14	0.9
O=c1oc2ccccc2cc1-c1csc(NN=C2CCCCC2)n1	0.1	-3	78*	86*	0.2
COc1cccc(-c2cc3nc(-c4ccccc4)cc(N4CCC5(CC4)OCCO5)n3n2)c1	0.7	-2.1	55*	34	0.4
COCCNS(=O)(=O)c1ccccc1	0.9	-0.91	2	12	1
CCC(C)C(=O)Nc1nc(C)c(-c2csc(Nc3ccccc3OC)n2)s1 (stereo not given)	0.7	-0.74	63*	27	0.4
CCCS(=O)(=O)N1CCN(S(=O)(=O)c2ccc(F)cc2)CC1	.	-0.51	.	.	.
O=S(=O)(NC1CCN(Cc2ccccc2)CC1)c1cccc2cccnc12	0.9	0.64	-54	11	1.5
COc1ccccc1NC(=O)C(NC(=O)OC(C)(C)C)C(C)OCc1ccccc1 (stereo not given)	0.8	-3	23	22	0.8
SMILES	CYP2C19 act	Cav32 inh	CYP2C9 inh	CYP2C19 inhib	CYP2C9 activ
C[C@@H](C(=O)N1CCNCC1)n1cc(CCCN=C(N)N)nn1	.	0.77	.	.	.
Cc1cc(CSc2ccccc2)ccc1NC(=O)c1cccc([N+](=O)[O-])c1	.	-0.05	.	.	.
COc1ccc(S(=O)(=O)N2CCN(S(=O)(=O)c3ccc4c(c3)OCCO4)CC2)cc1	1	0.11	4	2	1
CC(=O)Nc1ccc(S(=O)(=O)NCCc2ccc(F)cc2)cc1	0.4	-0.49	37	58*	0.6
Cc1cccc(C)c1N1CCN(c2nc(N(C)C)oc(=O)c2C#N)CC1	0.1	0.28	74*	95*	0.3
COC(=O)CSc1nc2c(c(=O)[nH]c(=O)n2C)n1CCC(C)C	.	2.9	.	.	.
O=S(=O)(c1ccc(Cl)cc1)c1ccccn1	0.8	0.36	-108	17	2.1*
CCOC(=O)c1[nH]c(C)c(C(=O)NCc2ccc(C)cc2)c1C	0.8	-0.52	28	19	0.7
CCN(CCCNC(=O)c1ccc(N2CCCC2=O)cc1)c1cccc(C)c1	0.7	-0.037	13	30	0.9
CC1(C)CC(=O)c2c(-c3cccs3)n[nH]c2C1	0.2	0.47	52*	79*	0.5
CCOC(=O)/C(C#N)=C(\N)C(C)C(=O)Nc1ccccn1 (stereo not given)	0.9	.	7	10	0.9
CC(OC(=O)c1cc(=O)[nH]c2ccccc12)c1ccccc1 (stereo not given)	0.6	-2.9	54*	38	0.5
O=C(NCc1ccco1)c1cc(-c2ccccc2)nn1CC1CC(c2cccnc2)=NO1 (stereo not given)	.	0.77	.	.	.
COc1ccc2nc3sc(C(=O)NCc4cccs4)c(N)c3cc2c1	0.2	-0.87	56*	77*	0.4
O=C(NCCCn1ccnc1)C(=O)NCC1OCCN1S(=O)(=O)c1ccc(Cl)cc1 (stereo not given)	.	-0.04	.	.	.
c1coc(-c2nnc3sc(-c4cccs4)nn23)c1	0.4	-0.43	45	64*	0.5
CN1CCN(c2ccc([N+](=O)[O-])cc2/C=N/NC(=O)c2ccc(F)cc2)CC1	0.4	.	58*	64*	0.4
CN(C(=O)c1ccc(C#N)cc1)c1nnc(-c2ccccn2)s1	.	-0.022	.	.	.
Cc1ccc(NC(=O)C(c2ccc(Cl)cc2)N2CCCCC2)cc1 (stereo not given)	0.7	-7*	27	32	0.7
CN(C)CCNC(=O)c1ccc(COc2ccc(Cl)cc2Cl)cc1	0.9	0.45	6	10	0.9
Clc1ccc(CSc2nnc(-c3ccc4c(c3)OCO4)o2)cc1	0.8	0.34	50*	21	0.5
CN1/C(=C/C=N/n2cnnc2)C(C)(C)c2ccccc21	0.1	0.11	36	92*	0.6
O=C(c1cccc(S(=O)(=O)N2CCCC2)c1)N1CCN(c2ccccc2)CC1	0.3	0.28	43	67*	0.6
CCOc1cc(C)nc(NCCc2ccc(OC)c(OC)c2)n1	0.3	-0.98	21	66*	0.8
COCC(=O)N1CCCc2ccccc21	1	0.37	1	3	1
SMILES	CYP2C19 act	Cav32 inh	CYP2C9 inh	CYP2C19 inhib	CYP2C9 activ
CCOC(=O)c1c(C)c(C(=O)Nc2cc(OC)ccc2OC)c(C)n1CC	0.4	-2.9	-26	61*	1.3
Cc1ccc(SCCNC(=O)c2ccc(C)c(S(=O)(=O)Nc3ccccc3C)c2)cc1	0.3	-2.4	68*	67*	0.3
Cc1cc(C)nc(SCC(=O)N/N=C/c2cccn2-c2ccc(O)cc2)n1	0.8	-0.47	55*	17	0.5
CC1(C)CC(=O)C2=C(C1)N(c1ccccc1C#N)C(N)=C(C#N)C2c1cccs1 (stereo not given)	0.7	-0.79	71*	25	0.3
O=C(c1ccccc1/S(=N/S(=O)(=O)c1ccccc1)N1CCOCC1)N1CCOCC1 (stereo not given)	1.1	0.058	-12	-5	1.1
Cc1ccc(CSc2nc3ncccc3[nH]2)cc1	0.2	0.041	56*	76*	0.4
